LRH-1 inv ag – NR5A2 inverse agonism in reporter assay; AID 602396; O00482; HEK293T StAR-luciferase reporter, LRH-1 transfected, 24 h; inhibition, % at 3.6 µM; actives 0.13% (n = 360,000);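 active = inhibition above the mean inhibition of all tested compounds plus 3 SD, cut at about 73% in these data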;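 also: 0% = DMSO wells and 100% = reporter-only cells lacking LRH-1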
NCOA3 inh – human NCOA3 inhibition. Q9Y6Q9. HEK293 GAL4-SRC3 luciferase reporter, luminescence. inhibition, % at 3.6 µM. actives 0.17% (n = 360,000);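 active = inhibition above a per-campaign cutoff, the mean of all compounds plus 3 SD, cut at about 60% in these data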;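 also: 0% = DMSO-treated cells and 100% = gossypol-treated cells at 36 µM; higher means less SRC3-driven luciferase light from the GAL4 reporter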
Gli-Sufu block – Gli-Sufu pathway antagonism. actives 0.74% (n = 340,000). inhibition, % at 5 µM. Sufu-KO-LIGHT fibroblasts, Gli luciferase reporter luminescence;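 active = inhibition above about 55%, limit read from the data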;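 also: 0% = DMSO-treated cells and 100% = wells with medium but no cells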
COUP-TFII inh – inhibitors of human COUP-TFII (NR2F2); HEK293T NGFI-A luciferase reporter, luminescence; inhibition, % at 8.6 µM; actives 0.7% (n = 370,000);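 active = inhibition above a per-plate cutoff, mean inhibition of test wells between control levels plus 3 SD, cut at about 38% in these data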;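 also: cells cotransfected with COUP-TFII expression vector driving the NGFI-A reporter; 0% = median of COUP-TF2 test wells and 100% = reporter-only cells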
NCOA1 inh – human NCOA1 inhibition. Q15788. HEK293 GAL4-SRC1 luciferase reporter, luminescence. inhibition, % at 3.6 µM. actives 0.12% (n = 360,000). AID 588354;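 active = inhibition above the campaign mean plus 3 SD, with each screening campaign given its own cutoff, cut at about 60% in these data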;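 also: 0% = DMSO treated cells and 100% = gossypol at 36 µM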
SRC2 inh – inhibits human steroid receptor coactivator 2; Q15596; HEK293 GAL4-SRC2 luciferase reporter, luminescence; inhibition, % at 9 µM; actives 0.17% (n = 370,000); AID 651957;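 active = inhibition above the mean inhibition of all tested compounds plus 3 SD, set per campaign, cut at about 52% in these data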;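 also: 0% = DMSO treated cells and 100% = cells given Gossypol at 36 µM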
Target sequence (Q15596 whole entry, looked up, the tested form may be a part): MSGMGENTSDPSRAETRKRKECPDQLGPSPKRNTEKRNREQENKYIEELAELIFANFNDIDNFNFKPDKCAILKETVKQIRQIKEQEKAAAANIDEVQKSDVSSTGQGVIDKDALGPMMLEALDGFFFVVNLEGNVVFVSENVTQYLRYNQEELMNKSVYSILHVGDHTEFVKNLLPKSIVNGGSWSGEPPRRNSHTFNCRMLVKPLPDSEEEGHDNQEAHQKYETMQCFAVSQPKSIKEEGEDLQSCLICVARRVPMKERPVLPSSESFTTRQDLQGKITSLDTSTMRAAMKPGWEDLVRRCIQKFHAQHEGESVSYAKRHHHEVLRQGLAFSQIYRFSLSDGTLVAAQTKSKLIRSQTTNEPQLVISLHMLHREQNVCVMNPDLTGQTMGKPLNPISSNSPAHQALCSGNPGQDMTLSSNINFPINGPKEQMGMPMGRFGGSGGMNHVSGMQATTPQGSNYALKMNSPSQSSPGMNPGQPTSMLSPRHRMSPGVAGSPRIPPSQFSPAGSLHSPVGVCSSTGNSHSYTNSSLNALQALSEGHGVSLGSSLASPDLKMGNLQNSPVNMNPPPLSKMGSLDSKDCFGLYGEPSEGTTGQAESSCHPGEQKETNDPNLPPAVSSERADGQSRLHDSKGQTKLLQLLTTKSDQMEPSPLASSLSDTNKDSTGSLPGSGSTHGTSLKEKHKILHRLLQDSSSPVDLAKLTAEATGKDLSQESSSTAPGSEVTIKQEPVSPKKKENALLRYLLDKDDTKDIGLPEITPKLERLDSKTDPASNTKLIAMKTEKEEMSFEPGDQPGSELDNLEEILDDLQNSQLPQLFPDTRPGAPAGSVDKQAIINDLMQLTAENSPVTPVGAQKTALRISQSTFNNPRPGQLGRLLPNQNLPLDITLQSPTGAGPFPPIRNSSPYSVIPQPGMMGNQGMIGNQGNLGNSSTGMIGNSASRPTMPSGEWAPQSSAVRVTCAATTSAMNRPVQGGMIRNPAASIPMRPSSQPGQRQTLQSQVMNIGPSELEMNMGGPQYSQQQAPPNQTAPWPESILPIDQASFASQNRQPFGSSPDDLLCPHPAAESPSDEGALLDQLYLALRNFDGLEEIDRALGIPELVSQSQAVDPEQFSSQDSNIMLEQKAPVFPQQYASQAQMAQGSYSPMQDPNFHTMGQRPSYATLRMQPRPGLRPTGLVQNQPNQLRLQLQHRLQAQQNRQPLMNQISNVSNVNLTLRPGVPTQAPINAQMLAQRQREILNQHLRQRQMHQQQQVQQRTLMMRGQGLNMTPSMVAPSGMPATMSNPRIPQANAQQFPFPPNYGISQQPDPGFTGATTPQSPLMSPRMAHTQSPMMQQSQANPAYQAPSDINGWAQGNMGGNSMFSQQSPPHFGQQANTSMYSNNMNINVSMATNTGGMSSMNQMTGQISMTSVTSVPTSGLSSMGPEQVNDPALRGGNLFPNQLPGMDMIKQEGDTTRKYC
Gli antag conf – confirmation of Gli-SUFU pathway antagonists | shares compounds with Gli-Sufu block | Sufu-KO-LIGHT cells, Gli luciferase reporter, luminescence | inhibition, % at 5 µM | actives 40% (n = 2,500) | AID 602428;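 active = mean inhibition at 5 µM reaching about 45%, limit read from the data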;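 also: plate controls were DMSO-treated cells for no effect and wells lacking cells for full effect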
Gli cytotox – cytotoxicity counter-screen for Gli-SUFU antagonists. shares compounds with Gli-Sufu block. Sufu-KO-LIGHT cells cytotoxicity, ATP luminescence. cytotoxicity, % at 5 µM. actives 32% (n = 2,500). AID 651994;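 active = mean cytotoxicity at 5 µM above about 25%, limit read from the data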;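 also: cells exposed to compound overnight for roughly 16 to 18 hours; plate controls were DMSO wells with cells for no effect and medium without cells for full effect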
Wnt3a counter – counter-screen for Gli-SUFU antagonists: Wnt3a reporter inhibition | shares compounds with Gli-Sufu block | Wnt-LIGHT cells, Wnt3a-driven luciferase reporter, luminescence | inhibition, % at 6.25 µM | actives 20% (n = 2,500) | AID 651995;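 active = mean inhibition above about 25%, limit read from the data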
* hit, by the source's call. This is a sample that favours compounds with a hit; in the whole collection about 1.3% have one here.

What do the screens show for `CC1CCc2nc(NC(=O)c3ccc(S(=O)(=O)N4CCCc5ccccc54)cc3)sc2C1` (stereo not drawn)?
LRH-1 inv ag: -3; NCOA3 inh: 2; Gli-Sufu block: 2; COUP-TFII inh: 3; NCOA1 inh: 6; SRC2 inh: -6

What do the screens show for `CCCCN1CN2Cc3ccccc3C2CS1(=O)=O` (stereo not drawn)?
COUP-TFII inh: -8; SRC2 inh: 16

What do the screens show for `Cc1oc(-c2ccc(Cl)cc2)nc1CN1CCC(C(=O)N2CCc3ccccc3C2)CC1`?
LRH-1 inv ag: -24; NCOA3 inh: 2; Gli-Sufu block: 7; NCOA1 inh: -5

How did Cc1cnc(NC(=O)Nc2ccc(Cl)cc2)s1 do in these assays?
LRH-1 inv ag: -56; NCOA3 inh: -87; Gli-Sufu block: 76*; COUP-TFII inh: -34; NCOA1 inh: -60; SRC2 inh: -57; Gli antag conf: 49*; Gli cytotox: 11; Wnt3a counter: -125

Results for COC(=O)[C@]12C[C@H](CC(=O)NCc3ccccc3)C(=O)N(CCc3ccc(OC)c(OC)c3)C1=C[C@H](COCc1ccccc1)O[C@@H]2C ?
COUP-TFII inh: 4; SRC2 inh: 4

What do the screens show for `CC(C)CN1C(=O)[C@@]2(CC(=O)N(C)C2c2ccccc2)c2cc(-n3cc(C(C)(C)O)nn3)ccc21` (stereo partly drawn)?
COUP-TFII inh: -5; SRC2 inh: -18

Results for Cn1c(=O)c2[nH]c(CCCCCc3nc4ccccc4[nH]3)nc2n(C)c1=O ?
LRH-1 inv ag: 7; NCOA3 inh: -16; Gli-Sufu block: 10; COUP-TFII inh: -4; NCOA1 inh: -25; SRC2 inh: 4

What do the screens show for `CCOC(=O)c1c(NC(=O)C[n+]2ccc(Cc3ccccc3)cc2)sc(C)c1C`?
LRH-1 inv ag: 13; NCOA3 inh: 11; Gli-Sufu block: 52; COUP-TFII inh: 11; NCOA1 inh: -3; SRC2 inh: 2; Gli antag conf: 36; Gli cytotox: 15; Wnt3a counter: 6

What do the screens show for `Cc1ccc(NC(=O)c2cccc3c2-c2ccccc2C3=O)c(C)c1`?
COUP-TFII inh: 6; SRC2 inh: 3

Results for CC(=O)Nc1ccc(-c2ccnc3c2CC(C)(C(=O)NCc2ccco2)O3)cc1 (stereo not drawn) ?
LRH-1 inv ag: 23; NCOA3 inh: 10; COUP-TFII inh: 2; NCOA1 inh: 9; SRC2 inh: 1

What do the screens show for `Cc1ccc(N2CC(O)(c3cccs3)[N+]3=C2CCCC3)cc1` (stereo not drawn)?
LRH-1 inv ag: -10; NCOA3 inh: 22; Gli-Sufu block: 33; COUP-TFII inh: 5; NCOA1 inh: 0; SRC2 inh: 15

Results for Cc1ccc(S(=O)(=O)c2nc(S(=O)(=O)c3ccc(C)cc3)c(N3CCN(CCO)CC3)s2)cc1 ?
LRH-1 inv ag: 9; NCOA3 inh: 2; Gli-Sufu block: 55*; COUP-TFII inh: 11; NCOA1 inh: -1; SRC2 inh: 7; Gli antag conf: 23; Gli cytotox: 20; Wnt3a counter: 62*

What do the screens show for `CCCCNC(=O)C1(C(=O)c2ccc(OC)cc2)CC(C(=O)OCC)=NO1` (stereo not drawn)?
COUP-TFII inh: -14; SRC2 inh: 8

How did Cc1cc(-c2n[nH]c(=S)n2N=Cc2ccc(O)cc2)n[nH]1 do in these assays?
COUP-TFII inh: 0; SRC2 inh: -20

Results for CCOC(=O)c1c(C)n(-c2ccc(F)cc2)c2ccc(O)cc12 ?
LRH-1 inv ag: 3; NCOA3 inh: 5; Gli-Sufu block: -2; NCOA1 inh: 9

Results for COc1ccc(-c2noc(CCC(=O)O)n2)cc1 ?
LRH-1 inv ag: 16; NCOA3 inh: 9; Gli-Sufu block: 1; COUP-TFII inh: 15; NCOA1 inh: 2; SRC2 inh: 29

Results for COc1ccc(N=C2SCC(=O)N2CCc2ccc(OC)c(OC)c2)cc1 ?
LRH-1 inv ag: 1; NCOA3 inh: 20; Gli-Sufu block: 9; COUP-TFII inh: -23; NCOA1 inh: 1; SRC2 inh: 7

What do the screens show for `CCc1ccc(CNC(=O)CCCC(=O)n2nc(C)c3ccccc32)cc1`?
LRH-1 inv ag: 14; NCOA3 inh: 0; Gli-Sufu block: 57*; COUP-TFII inh: 19; NCOA1 inh: -1; SRC2 inh: 3; Gli antag conf: 17; Gli cytotox: 23; Wnt3a counter: 4

How did COc1ccc2[nH]c(C)c(CCNC(=S)Nc3ccccc3C)c2c1 do in these assays?
LRH-1 inv ag: -8; NCOA3 inh: -9; Gli-Sufu block: 69*; COUP-TFII inh: 3; NCOA1 inh: 3; SRC2 inh: -19; Gli antag conf: 15; Gli cytotox: 9; Wnt3a counter: -12

How did CCOC(=O)c1ccc(NC(=O)CNC(=O)C2CCCCC2)cc1 do in these assays?
LRH-1 inv ag: 19; NCOA3 inh: 18; Gli-Sufu block: -2; COUP-TFII inh: 0; NCOA1 inh: 7; SRC2 inh: -15

How did CCCC[C@@H]1C(=O)N2N=C(c3ccccc3)c3ccccc3[C@H]2N2N=C(c3ccccc3)c3ccccc3[C@@H]12 do in these assays?
COUP-TFII inh: -8; SRC2 inh: -5

How did CCCC(=O)N1CCC[C@]2(CC[C@H](CCC#N)O2)C1 do in these assays?
COUP-TFII inh: 5; SRC2 inh: -14

Results for CCCCCCCCN1CN2Cc3ccc(C)cc3C2CS1(=O)=O (stereo not drawn) ?
COUP-TFII inh: 11; SRC2 inh: -13

Bioassay records: PubChem BioAssay, several laboratories
